Where “and” joins values, the source holds several entries; their conditions need not be identical. Identical values can stand only once. The whole screen tested about 430,000 compounds, of which about 2,600 (0.6%) were called active. Cut-off read from the data, not from the text of the source: active = inhibition mostly above about 37% (no sharp cut-off); inactive = mostly below about 20%. The full list was thinned out, with actives kept by preference.
Each compound was assayed on PriA–SSB C-terminal tail interaction (Klebsiella pneumoniae) (assay: blocks PriA binding to SSB C-terminal tail, primary screen, biochemical, AlphaScreen (AID 1272365;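 note: plate controls were negative control peptide for no effect and reference peptide for full effect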)). Conditions: AlphaScreen SSBct-PriA binding, biotinylated peptide; at 33 µM, stronger effect = higher value.
With `Nn1c(SCC(=O)NC2CCCCC2)nnc(CCC(=O)O)c1=O` the inhibition was -5% (inactive).
With `Brc1c(-c2ccccc2)nc2n1CCC2` the inhibition was 57% (active).
With `COc1ccc(S(=O)(=O)N2CCOCC2)cc1NC(=O)Cc1coc2cc(C)ccc12` the inhibition was -2.71% (inactive).
In the case of `COc1ccc(OC)c(NC(=O)c2ccc(S(=O)(=O)NC3CC3)cc2)c1`, the inhibition is reported as 16% (inactive).
`Cc1cc(S(=O)(=O)N2CCOC23CCN(C(=O)c2cc(=O)c4ccccc4o2)CC3)ccc1F` was tested, and the inhibition was -9% (inactive).
In the case of `N#Cc1nc(-c2cccc3ccccc23)oc1N`, the inhibition is reported as -28.7% (inactive).
`CCOc1ccc(S(=O)(=O)NCCCn2nc(-c3ccncc3)ccc2=O)cc1` was tested, and the inhibition was -20% (inactive).
In the case of `CCC(=O)N1CCc2ccc(NC(=O)CCC3CCCC3)cc2C1`, the inhibition is reported as -6% (inactive).
In the case of `Cc1ccccc1OCCC(=O)Nc1c(C)n(C)n(-c2ccccc2)c1=O`, the inhibition is reported as -12.4% (inactive).
In the case of `Cn1cc(S(=O)(=O)Nc2ccc(CC(=O)N3CCOCC3)cc2)cn1`, the inhibition is reported as 6% (inactive).
For `COC(=O)c1ccc(C=NNC(=O)CNc2cccc(C)c2)cc1`, the inhibition was -5.68% (inactive).
With `Cc1oc2cc(OCC(=O)c3ccc(F)cc3)ccc2c(=O)c1-c1ccccc1` the inhibition was 7% (inactive).
`CCCNS(=O)(=O)c1ccc2c(c1)CCCN2C(C)=O` was tested, and the inhibition was -6.74% (inactive).
For `CON=Cc1ccc(N2CCOCC2)c([N+](=O)[O-])c1`, the inhibition was -5.72% (inactive).
For `Cc1ccc(NC(=O)C(=O)NCC(c2ccc(F)cc2)N2CCN(C)CC2)cc1Cl` (centres undefined), the inhibition was -4% (inactive).
For `CCOc1cc(C=NNC(=O)c2cccc(S(=O)(=O)N3CCOCC3)c2)ccc1OCC(=O)N(C)C`, the inhibition was -12.5% (inactive).
With `O=C(Cn1nc(-n2ccc3ccccc32)ccc1=O)Nc1c[nH]c(=O)[nH]c1=O` the inhibition was -41% (inactive).
With `O=C(c1ccc(-c2cccs2)cc1)N1CC(Oc2nccs2)C1` the inhibition was -9% (inactive).
In the case of `CC(Cc1cccs1)NC(=O)Cc1ccccc1Cl` (centres undefined), the inhibition is reported as -11% (inactive).
For `O=C(Cc1cc(=O)[nH]c(SCc2cccc(Cl)c2)n1)Nc1ccc2c(c1)OCCO2`, the inhibition was 12% (inactive).
In the case of `CC(=NNC(=O)c1c[nH]c2ccccc12)c1ccccn1`, the inhibition is reported as 75.7% (active).
For `CSc1ccccc1NC(=O)C(=O)NCCC(O)c1ccc2c(c1)OCO2` (centres undefined), the inhibition was 13% (inactive).
With `CS(=O)(=O)N1CCC(CNC(=O)c2nc3ccccc3s2)CC1` the inhibition was -21% (inactive).
With `Cc1cnc(-c2ccccn2)nc1N` the inhibition was 151% (active).
With `CCOc1cc(/C=C2/N=C(c3ccc(C(C)(C)C)cc3)OC2=O)cc(Cl)c1OS(C)(=O)=O` the inhibition was 62.1% (active).
`Cc1ccc(S(=O)(=O)c2c(N)n(N=Cc3ccco3)c3nc4ccccc4nc23)cc1` was tested, and the inhibition was 11% (inactive).
In the case of `CCCN1CCCc2cc(CCNC(=O)Cc3ccc(OC)cc3)ccc21`, the inhibition is reported as 57.9% (inactive).
`COc1ccccc1CCNC(=O)CSc1ccc(-c2ccccn2)nn1` was tested, and the inhibition was 81.7% (active).
In the case of `CC(OC(=O)CN1C(=O)COc2ccccc21)C(=O)NCc1ccc(F)cc1` (centres undefined), the inhibition is reported as 4.53% (inactive).
In the case of `COc1cc(C(CCN2CCN(c3ccccc3)CC2)c2c(OC)cc(OC)c3ccc(=O)oc23)cc(OC)c1OC` (centres undefined), the inhibition is reported as -0.54% (inactive).
For `CN1CCCc2cc(CCNC(=O)C(=O)Nc3ccc4c(c3)OCCO4)ccc21`, the inhibition was -11% (inactive).
For `Cc1c(C(=O)Nc2nc(-c3ccccn3)cs2)cccc1[N+](=O)[O-]`, the inhibition was 25.8% (inactive).
`COc1ccc(C(=O)NN=C(c2ccccc2)c2ccccn2)cc1` was tested, and the inhibition was -7.73% (inactive).
For `CC(=O)Nc1ccc(S(=O)(=O)N2CCN(S(=O)(=O)c3ccc(C)cc3)CC2)cc1`, the inhibition was -19% (inactive).
In the case of `CCOC(=O)CNC(=O)CSc1ccc2nnc(-c3cccnc3)n2n1`, the inhibition is reported as 2.63% (inactive).
For `Cc1ccccc1OCC(=O)NCCCS(=O)(=O)N1CCc2ccccc2C1`, the inhibition was -9% (inactive).
`COc1ccc(NC(=O)NCC(c2ccc3c(c2)CCCN3C)N2CCCC2)cc1OC` (centres undefined) was tested, and the inhibition was 25% (inactive).
For `CC1(C)CC(=O)c2sc(NC(=O)C3CCCCN3S(C)(=O)=O)nc2C1` (centres undefined), the inhibition was -7% (inactive).
`O=C(Nc1ccc2c(c1)OCO2)c1ccc2nccnc2c1` was tested, and the inhibition was -19% (inactive).
With `CCn1nccc1C(=O)Nc1ccc(-c2nc3ccccc3o2)cc1` the inhibition was 83% (active).
In the case of `CCOC(=O)c1c(C)n(-c2ccc(C)cc2)c2ccc(OCC(O)Cn3ccnc3)cc12` (centres undefined), the inhibition is reported as 83% (active) and 46% (active).
`O=C(CSc1ncc(-c2cccc(Br)c2)o1)NCc1ccc2c(c1)OCO2` was tested, and the inhibition was -4% (inactive).
With `NS(=O)(=O)c1ccc(CNC(=O)c2ccc(Cl)cc2[N+](=O)[O-])cc1` the inhibition was -24.6% (inactive).
With `CC1CCCC(C)N1N=Cc1ccc([N+](=O)[O-])cc1` (centres undefined) the inhibition was 46.8% (active).
With `CC(C)CC(COCc1ccc(Cl)cc1)N1CCN(C(=O)c2ccc(C(F)(F)F)cc2)CCC1=O` (centres undefined) the inhibition was -5.16% (inactive).
`Cc1cc(C)n(-c2nc(O)cc(=O)[nH]2)n1` was tested, and the inhibition was 5.59% (inactive).
In the case of `O=C(NCCc1ccccc1)NCCC(O)c1ccccc1` (centres undefined), the inhibition is reported as -6% (inactive).
`Cc1ccccc1-n1c(O)c(C=CC=Nc2ccccc2)c(=O)[nH]c1=O` was tested, and the inhibition was 4.92% (inactive).
In the case of `COc1ccc(Br)c(C(=O)NCCCc2cnoc2)c1`, the inhibition is reported as 4% (inactive).
For `CCOc1ccccc1C(=O)N1CCN(c2ccc(-c3ccccn3)nn2)CC1`, the inhibition was 100% (active).
For `CC(C)c1ccc(/C=C2\CC/C(=C\C=NN(C)C)C2=O)cc1`, the inhibition was 5.12% (inactive).
With `NC(=NOC(=O)C1CCCCC1)c1ccc(Br)cc1` the inhibition was -26.4% (inactive).
In the case of `Cc1ccc2nc(N(CCN(C)C)C(=O)c3ccc(S(=O)(=O)N4CCCCCC4)cc3)sc2c1`, the inhibition is reported as 35% (active).
`Cc1ccc(C(=O)NC(=S)NCc2cccnc2)cc1` was tested, and the inhibition was 46.3% (active).
`O=C(CSc1ccccc1)Nc1nc(-c2ccccn2)cs1` was tested, and the inhibition was -20% (inactive).
For `COc1cccc2c1C(=O)c1c(O)c3c(c(O)c1C2=O)CC(O)(C(C)=NNC(=O)c1ccc(Cl)c(Cl)c1)CC3OC1CC(N)C(O)C(C)O1` (centres undefined), the inhibition was 57.5% (active).
For `O=C(c1ccc(OC(F)(F)F)cc1)N1CC(S(=O)(=O)C2CCCCC2)C1`, the inhibition was -1% (inactive).
For `CC(=O)Nc1ccc(C=NNC(=O)c2cccc(S(=O)(=O)N3CCOCC3)c2)cc1`, the inhibition was -5.31% (inactive).
`COc1ccc(OC)c(Nc2nc(CC(=O)N3CCN(c4ncccn4)CC3)cs2)c1` was tested, and the inhibition was 19% (active).
With `Cc1ccc(-c2cc3c(=O)n(CC(=O)Nc4ccc5c(c4)OCO5)ncn3n2)cc1C` the inhibition was -17% (inactive).
For `COc1ccc(C(=O)CSc2nccn(-c3ccc(C)cc3)c2=O)cc1`, the inhibition was 8% (inactive).
With `CN1C(=O)C(C)(C)COc2ccc(NC(=O)c3ccc(Cl)cc3)cc21` the inhibition was 18% (inactive).
In the case of `CCCCOc1ccc(C(=O)Nc2ccc3c(c2)C(=O)N(C)C3=O)cc1`, the inhibition is reported as -4% (inactive).
For `COc1ccc2nc(N(CCN(C)C)C(=O)c3ccc(S(=O)(=O)N4CCCc5ccccc54)cc3)sc2c1`, the inhibition was 41% (active).
With `O=C1CCC(C(=O)Nc2nc(CC(=O)N3CCN(c4ccccn4)CC3)cs2)N1` (centres undefined) the inhibition was 8% (inactive).
For `CC(C)c1nnc(NC(=O)/C=C/c2cccs2)s1`, the inhibition was -6% (inactive).
With `CC1Oc2ccccc2OC1C(=O)N1CCN(c2nc3c(S(C)(=O)=O)cccc3s2)CC1` (centres undefined) the inhibition was -4% (inactive).
With `O=[N+]([O-])c1cc(S(=O)(=O)N2CCCC2)ccc1NN=C1CCCC1` the inhibition was 11.5% (inactive).
With `CCn1nccc1C(=O)Nc1ccc(S(=O)(=O)NC23CC4CC(CC(C4)C2)C3)cc1` the inhibition was -2.71% (inactive).
With `CC1(C)N=C(SCC(=O)Nc2ccc(Br)cc2)C(c2ccccc2)=N1` the inhibition was -5% (inactive).
`COc1ccc(CCC(=O)N2CCC(Oc3cc(C)oc(=O)c3)C2)cc1Br` (centres undefined) was tested, and the inhibition was 4% (inactive).
In the case of `O=C(NCCn1ccnc1-c1ncccn1)NCc1cccs1`, the inhibition is reported as 71% (active).
With `COC1(CNC(=O)C2CCN(S(C)(=O)=O)CC2)CCSC1` (centres undefined) the inhibition was -5% (inactive).
For `C=CC(=O)Nc1ccc(Nc2ccnc(Nc3ccc(N4CCN(C)CC4)cc3)n2)cc1`, the inhibition was 56.7% (active).
For `Cc1cc(OC2CN(C(=O)C(C)(C)Oc3ccc(Cl)cc3)C2)cc(=O)n1C`, the inhibition was -5% (inactive).
With `S=c1[nH]nc(COc2ccccc2)o1` the inhibition was -8% (inactive).
For `O=C(c1cc2ccccc2o1)N1CCN(C(=O)C2CC2c2ccccc2)CC1` (centres undefined), the inhibition was 2% (inactive).
With `CCCCN(C1CCS(=O)(=O)C1)S(C)(=O)=O` (centres undefined) the inhibition was 10% (inactive).
With `CSc1ccccc1C(=O)Nc1nnc(-c2cc(C)nn2C)o1` the inhibition was 6% (inactive) and 0% (inactive).
`O=C(c1ccc(S(=O)(=O)NCc2cccnc2)o1)N1CCC(Cc2ccccc2)CC1` was tested, and the inhibition was 5% (inactive).
`O=S(=O)(c1ccccc1F)N1CCN(c2cnnc(N3CCCC3)c2)CC1` was tested, and the inhibition was 0% (inactive).
For `Cc1ccc(Cl)cc1-n1ccn(CC#N)c(=O)c1=O`, the inhibition was -5% (inactive).
With `Cc1onc(-c2ccccc2Cl)c1C(=O)NCCn1ccc2ccccc21` the inhibition was 5% (inactive) and 69.4% (active).
For `CN(C)S(=O)(=O)c1ccc(C(=O)NCc2nnc(SCc3c(F)cccc3Cl)o2)cc1`, the inhibition was 6% (inactive) and -7% (inactive).
`CCCN1CCCc2cc(CCNS(=O)(=O)c3ccc(NC(C)=O)cc3)ccc21` was tested, and the inhibition was 85% (active).
With `CSc1ccc(C=NNC(=O)CNc2ccc3ccccc3c2)cc1` the inhibition was 47.7% (active).
In the case of `COc1ccc(C(=O)C=C(C)NCc2ccc3c(c2)OCO3)cc1`, the inhibition is reported as 12.8% (inactive).
In the case of `CCC(=O)Nc1ccc(-c2nc3ccccc3o2)cc1`, the inhibition is reported as -11% (inactive).
For `Cn1ccnc1S(=O)(=O)C1CCN(C(=O)c2ccc3nsnc3c2)CC1`, the inhibition was -12% (inactive).
For `COc1cccc(Cn2cc(C(=O)c3ccccc3)c(=O)c3cc4c(cc32)OCCO4)c1`, the inhibition was -13% (inactive).
For `O=C(NCC#CCOc1ccc2c(c1)OCO2)Nc1ccccc1C(F)(F)F`, the inhibition was -21% (inactive).
`COC(=O)N1CCc2c(sc(NC(=O)c3cccc(N4C(=O)CCC4=O)c3)c2C#N)C1` was tested, and the inhibition was -11% (inactive).
For `CCc1ccc(Nc2ccc([N+](=O)[O-])c3nonc23)cc1`, the inhibition was 79.3% (active).
For `Cc1cnc2n(c1=O)C[C@H](C(=O)Nc1ccc(OC(F)(F)F)cc1)CS2`, the inhibition was -1% (inactive).

From PubChem BioAssay AID1272365 (Small Molecule Screening Facility, UW Madison, 2018)
